# Test results from the supplement of paper PMC3334620.
# The full ranking holds about 33,000 sequences; the median of “E-score (-0.5 to 0.5)” is about -0.054, and the highest 2% start at about 0.39. Only a selection was taken, and the highest values are over-represented in it overall.
# Target: Ylr278c (UniProt Q05854)
# Test: PBM E-score (8-mer binding enrichment) (E-score (-0.5 to 0.5)); higher = stronger / more preferred TF binding
# Conditions: protein concentration: 200 nM; construct: GST-DNA-binding domain
# Description: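 Universal 'all 10-mer' protein binding microarrays (Agilent AMADID 015681) probed with GST-tagged S. cerevisiae TFs (full-length or DBD) made by in vitro transcription/translation (PURExpress), about 100-200 nM. Bound TF was detected with fluorescent anti-GST. Each ungapped 8-mer (which stands for itself and its reverse complement) is scored by the PBM enrichment score (E-score), a modified Wilcoxon-Mann-Whitney statistic from -0.5 to +0.5, computed with the Universal PBM Analysis Suite. Scale: above 0.35 generally sequence-specific binding.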
# UniProt Q05854, sequence (Q05854 whole entry): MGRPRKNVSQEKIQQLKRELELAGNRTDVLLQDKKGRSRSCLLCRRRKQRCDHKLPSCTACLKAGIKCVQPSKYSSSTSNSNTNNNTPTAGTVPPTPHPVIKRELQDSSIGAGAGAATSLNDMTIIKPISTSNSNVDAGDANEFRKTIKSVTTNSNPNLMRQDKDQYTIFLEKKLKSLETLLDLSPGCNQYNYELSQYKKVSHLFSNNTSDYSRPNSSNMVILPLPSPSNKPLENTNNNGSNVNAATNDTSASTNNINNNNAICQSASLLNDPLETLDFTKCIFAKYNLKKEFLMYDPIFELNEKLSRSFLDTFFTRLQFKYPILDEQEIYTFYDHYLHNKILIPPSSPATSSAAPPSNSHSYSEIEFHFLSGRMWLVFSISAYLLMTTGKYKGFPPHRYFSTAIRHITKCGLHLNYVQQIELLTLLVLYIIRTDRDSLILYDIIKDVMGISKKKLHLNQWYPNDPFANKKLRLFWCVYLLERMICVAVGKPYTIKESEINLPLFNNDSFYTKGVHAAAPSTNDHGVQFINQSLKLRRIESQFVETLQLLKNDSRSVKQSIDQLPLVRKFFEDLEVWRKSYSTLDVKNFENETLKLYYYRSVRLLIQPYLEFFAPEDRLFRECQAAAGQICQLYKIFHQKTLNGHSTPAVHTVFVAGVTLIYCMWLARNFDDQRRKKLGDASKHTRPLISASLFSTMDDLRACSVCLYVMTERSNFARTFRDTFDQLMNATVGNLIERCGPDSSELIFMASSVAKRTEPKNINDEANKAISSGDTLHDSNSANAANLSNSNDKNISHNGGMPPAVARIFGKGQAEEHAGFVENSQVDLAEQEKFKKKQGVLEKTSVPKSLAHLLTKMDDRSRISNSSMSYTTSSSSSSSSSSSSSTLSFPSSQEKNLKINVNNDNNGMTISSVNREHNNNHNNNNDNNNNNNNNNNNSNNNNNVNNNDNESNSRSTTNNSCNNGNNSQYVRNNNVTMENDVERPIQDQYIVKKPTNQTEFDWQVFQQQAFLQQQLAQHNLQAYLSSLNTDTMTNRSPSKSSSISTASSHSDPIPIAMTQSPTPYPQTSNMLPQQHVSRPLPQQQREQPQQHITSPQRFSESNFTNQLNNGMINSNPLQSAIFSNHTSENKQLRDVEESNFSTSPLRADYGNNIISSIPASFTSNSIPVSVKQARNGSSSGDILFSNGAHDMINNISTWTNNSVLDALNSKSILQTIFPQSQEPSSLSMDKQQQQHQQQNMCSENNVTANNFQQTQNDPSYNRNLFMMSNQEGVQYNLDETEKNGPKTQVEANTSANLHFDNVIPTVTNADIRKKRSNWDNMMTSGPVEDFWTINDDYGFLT
row,Sequence,PBM E-score
1,TGCGGACA,0.356
2,CTGGGCAC,-0.183
3,CCGCTCCC,0.191
4,AACGCGGC,0.183
5,GACGGACA,0.328
6,AGCCGGAG,0.455
7,CAAAGCGG,0.175
8,CATTCAAG,-0.154
9,ATAGGACA,-0.311
10,ACTGTTGC,0.0649
11,AACTCCCC,0.266
12,TCCTCCGA,0.43
13,CTCTGATC,-0.271
14,ACGGAACG,0.271
15,AAATTCCG,0.471
16,CTTCGCAC,-0.164
17,GGGAGAGA,-0.201
18,GCCACCAA,-0.0527
19,GTAAAGAA,-0.0759
20,CATCCACG,-0.153
21,CTGCGGCC,0.2
22,CGCCAGAC,-0.153
23,CATTCCGA,0.391

row,Sequence,PBM E-score
1,AACGCCAA,-0.0358
2,ACAGGAGC,-0.0789
3,CGTTCCGA,0.288
4,TGGGCCCA,0.026
5,ACTCCGAT,0.484
6,ACCCCCGA,0.261
7,AGTTCCGG,0.433
8,GGCGCATA,0.0769
9,ACTGCCCT,-0.112
10,TGCTCTAA,-0.211
11,CGGTCCGA,0.455
12,ACCTCCTA,-0.101
13,TCTCCTCA,-0.147
14,TAGAGGAA,-0.211
15,ACGTCTTA,-0.241
16,CGAACGGA,0.312
17,AAAAGCCG,0.388
18,CAGTATCG,0.0195
19,ACCTCCGG,0.47
20,AAGGCCGC,0.188
21,CGTCCGAG,0.296
22,AAAGTCCT,0.226
23,GTCCGGGA,0.38

row,Sequence,PBM E-score
1,ATCCGACG,0.367
2,ATAGTCCG,0.413
3,ACCTCTGC,-0.209
4,CCCTCCCA,0.0446
5,GCGCCGAA,0.302
6,AACCGGTC,0.198
7,CTGGCGGA,0.183
8,CACCGCGC,0.201
9,GATCCAGC,0.0556
10,CTATCTGA,-0.328
11,CATCACAG,-0.108
12,AACCTAGT,-0.00542
13,AACGGAAT,0.379
14,AATCCGTC,0.297
15,CCCGCGGC,0.336
16,GTCGGACA,0.386
17,ACTCCGCA,0.452
18,GCCGGCGA,0.385
19,GCTCCGAC,0.374
20,CTTAAGAA,-0.14
21,AAATCCCG,0.426
22,CACCGAAA,0.184
23,CTGAGAAG,-0.149

row,Sequence,PBM E-score
1,CTTGCAAA,0.034
2,CGGACGGA,0.397
3,CCCTCCAA,-0.119
4,CTATCGTA,-0.18
5,AAACGGAC,0.197
6,AAATCCGC,0.401
7,GGGACAAC,-0.104
8,TCTCGGAA,0.414
9,ACACTAAC,0.0293
10,ACACCGAC,0.26
11,ATACCTTC,0.0292
12,ACACTCCC,0.00682
13,GCGGAGAA,0.436
14,GTATCGAA,-0.103
15,GTAGGAGA,-0.0599
16,CATCGCAA,-0.28
17,GCGATATA,0.00114
18,AAAGTCCA,-0.0593
19,GTCCGCAC,0.308
20,GGGCGAAC,0.0496
21,AAAAAGAG,-0.21
22,CGAAGGCA,-0.0856
23,GGAGAGTA,0.243

row,Sequence,PBM E-score
1,CACTCGGA,0.329
2,ATAGTGGC,-0.179
3,ACGGACTC,0.304
4,ATCCCGGC,0.391
5,CGGGCGTA,0.178
6,ATGCCGGG,0.336
7,AGTCCCCC,-0.261
8,GTCGGAAC,0.413
9,GCCTCCGA,0.398
10,AGGAAGTC,-0.156
11,CGTTAGAC,-0.0149
12,CTGCGACA,0.094
13,GCACCGTA,0.0145
14,CATCCGCC,0.309
15,GGAGCGGA,0.396
16,AGGAGGAA,-0.165
17,AGCTACCC,-0.243
18,CGGAGTTC,0.494
19,ACGGATTC,0.246
20,GTGAGATA,0.052
21,ATCCCGGA,0.44
22,CGAGCAAC,-0.00501
23,GCTCCCGA,0.0641
